From PubChem BioAssay AID841 (Emory University Molecular Libraries Screening Center, 2007)
Hit rate of the full screen: of about 140,000 compounds, about 2,100 (1.5%) were called active. Cut-off read from the data, not from the text of the source: active = protection mostly above about 24% (no sharp cut-off); inactive = mostly below about 26%. Shown is part of a subset that was picked to be rich in actives.

Test: blockers of measles virus-induced cell death – single point, MLSMR library, absorbance, measles RdRp inhibitor project, primary screen (AID 841)
Details: Measles virus-infected cells, CPE protection, at 4 µM, stronger effect = higher value

SMILES	protection (pct of control)
COc1ccc(NC(=O)CN(Cc2ccccc2)S(C)(=O)=O)cc1OC	34.5% (inactive)
CN(C)/N=C/c1cc(Cl)cc([N+](=O)[O-])c1O	21.7% (inactive)
Cc1ccc(N/C=C/C(=O)c2ccccc2)cc1C	11.4% (inactive)
CCCOC(=O)c1[nH]c2c(c1C)C(=O)CC(c1cc(OC)c(OC)c(OC)c1)C2 (centres undefined)	2.5% (inactive)
Cc1ccc(C(C)(C)C)c(OCCCCN2CCCC2)c1	-0.18% (inactive)
Cc1ccc(C)c(OCC(=O)N2CCN(C(=O)c3ccco3)CC2)c1	10.9% (inactive)
CCCc1cc(=O)n2[nH]c(SCc3ccccc3)nc2n1	90% (active)
Cc1ccc(C(=O)NCC2CCCO2)o1 (centres undefined)	45.6% (active)
O=C(Cn1c(=O)n(Cc2ccco2)c(=O)c2ccccc21)NCC1CCCO1 (centres undefined)	42.5% (active)
CCc1nc(Nc2ccc3nccnc3c2)c2oc3ccccc3c2n1	5.78% (inactive)
Cc1ccc(SCC(=O)Nc2ccc3c(c2)OCCO3)cc1	26.6% (active)
CCOc1ccccc1C1C(C(=O)OC)=CN(C)C=C1C(=O)OC	48.9% (active)
CCCc1cc(=O)[nH]c(SCC(=O)OCc2ccccc2)n1	13.7% (inactive)
COc1cc(/C=C/C(=O)N2c3ccccc3Sc3ccc(C(F)(F)F)cc32)cc(OC)c1OC	2.04% (inactive)
CCOC(=O)c1c(C)nc(-c2ccccc2)nc1NC(=O)C(C)C	92.6% (active)
CCOc1ccc(Br)cc1CSC(=N)N	25.8% (active)
Cc1[nH]c2ccccc2c1C(=O)COC(=O)c1c(-c2ccccc2)noc1C	3.64% (inactive)
COc1ccc(C(=O)Nc2sc(C)c(C)c2CN2CCOCC2)cc1	13.1% (inactive)
CC(C)CNC(=O)COC(=O)/C=C/c1ccco1	16.1% (inactive)
Cc1ccc(-c2cc(N)on2)cc1	16.5% (inactive)

SMILES	protection (pct of control)
O=C(COC(=O)c1ccccc1)Nc1ccccc1Sc1ccccc1	6.19% (inactive)
O=C(CN1CCc2ccccc21)NC(c1ccccc1)c1ccccc1	11.6% (inactive)
Cc1cccc(C(=O)NC(=S)N2CCN(c3ccc([N+](=O)[O-])cc3)CC2)c1	6.39% (inactive)
Cc1ccc(-c2nc3ccccc3[nH]2)cc1NC(=O)c1sc2ccccc2c1Cl	80.8% (active)
Cc1cc(C)cc(OCC(=O)NNC(=O)CCN2C(=O)c3ccccc3C2=O)c1	9.19% (inactive)
CC1(C)CC(=O)C(C=NCc2cccnc2)=C(O)C1	2.03% (inactive)
Cn1cccc1C(=O)Nc1nccs1	0.78% (inactive)
COC(=O)c1sc(NC(=O)c2csc3c2CCCC3)nc1C	49.9% (active)
CCCCc1ccc(NC(=S)N2CCCC(CO)C2)cc1 (centres undefined)	11.5% (inactive)
CCOc1ccc(Nc2nc(Cc3nnc(SCC(=O)NC4CCCC4)n3C)cs2)cc1	4.14% (inactive)
COc1ccc(Br)cc1CN(C)CC(=O)Nc1cc([N+](=O)[O-])ccc1OC	4.74% (inactive)
CCOCCCNC(=O)C(NC(=O)c1ccc(=O)[nH]c1)c1ccc(Cl)cc1 (centres undefined)	30.2% (active)
COc1ccccc1Oc1ccc(N/C=C2/CCCC2=O)cc1	24.8% (inactive)
COc1ccccc1-c1nnc(SCC(=O)Nc2cc(C)on2)o1	14.9% (inactive)
O=C(COc1ccc2oc3c(c2c1)CCCC3)Nc1ccccn1	9.54% (inactive)
COc1cccc(C2SCC(=O)N2c2cccc(C)c2)c1OC (centres undefined)	8.06% (inactive)
CCOc1cc(C2C(C(=O)OC)=CN(C3CCCC3)C=C2C(=O)OC)cc(Br)c1O	8.51% (inactive)
COC(=O)[C@H]1Cc2cnoc2C[C@]1(C)C(=O)O	8.42% (inactive)
O=C(C(Cl)Cl)N1CCN(c2ccccn2)CC1	29.5% (active)
CCCCC(=O)N(c1ccc(OC)cc1)C1C=CS(=O)(=O)C1 (centres undefined)	43.6% (active)

SMILES	protection (pct of control)
Cc1nc2ccccc2c2oc(C(=O)NCC3CCCO3)cc12 (centres undefined)	13.5% (inactive)
Cc1cc(OC(=O)c2c(Cl)cccc2Cl)nc(C)n1	8.28% (inactive)
Cc1ccc(S(=O)(=O)N(C)C)cc1NC(=O)COC(=O)c1c(C)noc1C	9.42% (inactive)
CN(c1ccccc1)S(=O)(=O)c1cccc(NC(=O)Cc2c(F)cccc2Cl)c1	5.27% (inactive)
CC(=O)c1sc2nc(SCC(=O)N3CCCCC3)[nH]c(=O)c2c1C	61.4% (active)
COc1cc(/C=C2/C(=O)ON=C2C)ccc1OCc1ccccc1F	6.29% (inactive)
Cc1ccnc(NC(=O)Cn2ccc([N+](=O)[O-])n2)c1	6.33% (inactive)
Cc1ccc(NC(=S)N2CCN(c3ncccn3)CC2)cc1C	12.6% (inactive)
CS(=O)(=O)c1ccc2nc(NC(=O)C3C4C=CC(C4)C3C(=O)O)sc2c1 (centres undefined)	18.3% (inactive)
CC(C)(C)NC(=O)CN(Cc1cccs1)C(=O)CNS(=O)(=O)c1ccccc1	4.11% (inactive)
CN1CCN(S(=O)(=O)c2ccc(NC(=O)c3ccco3)cc2)CC1	12.2% (inactive)
COc1ccc(C(=O)N(Cc2ccc(N(C)C)cc2)C2CCS(=O)(=O)C2)cc1 (centres undefined)	1.51% (inactive)
CCCCOc1ccc(CSC(=N)N)cc1[N+](=O)[O-]	23.1% (inactive)
O=S(=O)(c1ccc(F)cc1)N1CCN(C(=S)NCc2ccco2)CC1	18.5% (inactive)
CCCC(C)C(=O)OCC(=O)Nc1c(Br)cc(C)cc1Br (centres undefined)	5.66% (inactive)
Cc1c(C(=O)NCCN2C(=O)S/C(=C\c3cccs3)C2=O)cccc1[N+](=O)[O-]	19.9% (inactive)
CCn1c2ccccc2c2cc(NC(=O)COC(=O)c3ccccc3Br)ccc21	15.5% (inactive)
O=S(=O)(/N=C(/Nc1ccccc1)c1ccccc1)c1cccs1	4.51% (inactive)
COc1ccc(-n2c(C)cc(C(=O)COC(=O)c3cc(OC)c(OC)cc3NC(=O)c3cccs3)c2C)cc1	5.86% (inactive)
